The list is not random: actives were taken first. Their share in the collection is about 4.8%.
hcDAF-12 act – H. contortus DAF-12 activation, primary screen. HEK293 hcDAF-12 lit1-tk-luc reporter, luminescence; 0% DMSO, 100% Δ7-dafachronic acid. activation, % at 6.8 µM. 370,000 compounds, 1.4% hits;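 active = activation above the mean of all tested compounds plus 3 SD, cut at about 5.5% in these data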;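 also: 100% = response to 3 µM Δ7-dafachronic acid high control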
hgDAF-12 ag – activates the H. glycines DAF-12 receptor ligand-binding domain | HEK293 GAL4-hgDAF12 UAS-luciferase reporter, agonist luminescence; normalized to butyrate control | activation, % at 6.8 µM | 370,000 compounds, 1.8% hits | AID 687014;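 active = activation above a cutoff set at the mean of all screened compounds plus 3 SD, cut at about 10% in these data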;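 also: 0% = DMSO wells and 100% = sodium butyrate wells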
DAX1 inh-1 – DAX1 (NR0B1) inhibition, primary screen; HEK293T StAR-luciferase reporter, SF-1/DAX-1 repression relief; inhibition, % at 6.8 µM; 370,000 compounds, 1.1% hits;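 active = inhibition above the mean over all tested compounds plus 3 SD, cut at about 3.6% in these data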;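 also: 0% = DAX-1 cells with DMSO and 100% = cells lacking DAX-1 with DMSO; higher inhibition means more luminescence from relief of DAX-1 repression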
ssDAF12 agonist – S. stercoralis DAF-12 activation, primary screen; HEK293 ssDAF-12/GRIP1 lit1-tk-luc reporter, luminescence; % of 3 µM dafachronic acid response; activation, % at 6.8 µM; 370,000 compounds, 1% hits; AID 652126;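 active = activation above the mean over all tested compounds plus 3 SD, cut at about 0.9% in these data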;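 also: 0% = DMSO-only wells and 100% = 3 µM delta7-dafachronic acid wells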
DAX1 inh-2 – inhibitors of human orphan nuclear receptor DAX1 (NR0B1). P51843. HEK293 Gal4-DAX1 luciferase reporter, luminescence. inhibition, % at 6.75 µM. 340,000 compounds, 0.99% hits. AID 504766;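 active = inhibition above the mean over all tested compounds plus 3 SD, cut at about 4.2% in these data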;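 also: 0% = DAX1-transfected cells with DMSO and 100% = empty-vector control cells with DMSO; inhibition shows as a rise in luminescence from relieved DAX1 repression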
SMARCA2 activ – activators of SMARCA2 function. MG213 cells, MMTV-luciferase reporter, dexamethasone, overnight. activation, % at 9.1 µM. 370,000 compounds, 1% hits. AID 652017; in the data active = activation above about 7.8%;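 also: 0% = vehicle wells and 100% = reference activator wells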
DAX1 inh confirm – NR0B1 (human) inhibition, confirmation | shares compounds with DAX1 inh-1 | HEK293T StAR-promoter luciferase reporter, SF-1/DAX-1 repression | inhibition, % at 6.8 µM | 2,400 compounds, 87% hits;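 active = inhibition above the average of every tested compound plus 3 SD, cut at about 3.8% in these data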;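 also: 0% = DAX-1 cells with DMSO and 100% = no DAX-1 control cells with DMSO; active compounds raise luminescence by relieving repression of the StAR reporter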
Target sequence (P51843 whole entry, looked up): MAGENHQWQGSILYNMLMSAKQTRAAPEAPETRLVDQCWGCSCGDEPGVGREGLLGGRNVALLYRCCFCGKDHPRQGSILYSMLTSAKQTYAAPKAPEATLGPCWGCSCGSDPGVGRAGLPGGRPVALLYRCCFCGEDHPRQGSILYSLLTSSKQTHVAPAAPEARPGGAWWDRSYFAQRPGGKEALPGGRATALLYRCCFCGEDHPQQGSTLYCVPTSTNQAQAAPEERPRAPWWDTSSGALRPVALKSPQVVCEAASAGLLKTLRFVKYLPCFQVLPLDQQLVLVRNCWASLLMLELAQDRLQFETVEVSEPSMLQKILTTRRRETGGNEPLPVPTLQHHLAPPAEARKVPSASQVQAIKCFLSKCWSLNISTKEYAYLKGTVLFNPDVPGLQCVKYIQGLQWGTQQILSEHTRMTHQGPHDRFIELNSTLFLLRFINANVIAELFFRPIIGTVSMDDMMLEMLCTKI
SF1 mutant ctr – nonselective inhibitor or artifact in SF-1 mutant DAX1 counter-screen; HEK293 StAR-luciferase, SF-1 AF2 mutant, luminescence; inhibition, % at 6.8 µM; 2,400 compounds, 78% hits; shares compounds with DAX1 inh-1;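 active = inhibition above the mean of all tested compounds plus 3 SD, cut at about 3% in these data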;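 also: 0% = DAX-1 transfected cells with DMSO and 100% = cells without DAX-1 with DMSO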
SMARCA2 act conf – SMARCA2 activation, confirmation screen. shares compounds with SMARCA2 activ. MG213 cells, MMTV-luciferase with dexamethasone, luminescence, overnight; MG213 cells expressing E1A, Rb sequestered; DMSO wells 0%, reference activator 100%. activation, % at 9.1 µM. 3,500 compounds, 30% hits. AID 652260;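 active = activation above its plate's cutoff, the mean activation of tested wells plus 3 SD, cut at about 7.9% in these data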
VP16 Luc act – counter-screen for SMARCA2 activators: GAL4-VP16 luciferase reporter activation; shares compounds with SMARCA2 activ; AID 686939; HEK293 GAL4-VP16 pG5luc reporter, luciferase luminescence; scaled: DMSO wells 0%, SAHA wells 100%; activation, % at 9.1 µM; 3,500 compounds, 41% hits;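 active = activation above the solvent-only control well mean plus 3 SD, averaged across control plates, cut at about 5.2% in these data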
LXRb hcDAF ctr – activates human LXR-beta, counter-screen for hcDAF-12 agonists; shares compounds with hcDAF-12 act; HEK293 Gal4-LXR tk-luc reporter, luminescence, 24 h; normalized: DMSO 0%, positive control 100%; activation, % at 6.8 µM; 3,400 tested, under 10 active;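 active = mean percent activation of the reporter above a cutoff set as the average over tested compounds plus their standard deviation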
hcDAF12 ag – hcDAF-12 agonism, confirmation assay; shares compounds with hcDAF-12 act; HEK293 hcDAF-12 lit1-tk-luc reporter, luminescence; % of Δ7-dafachronic acid response; activation, % at 6.8 µM; 3,400 compounds, 61% hits;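 active = mean activation across triplicate tests above the threshold derived from the earlier primary screen, cut at about 5.5% in these data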;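 also: 0% = DMSO only wells and 100% = 3 µM Δ7-dafachronic acid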
hgDAF12 ag – confirmation of H. glycines DAF-12 agonists. shares compounds with hgDAF-12 ag. HEK293 GAL4-hgDAF12 luciferase reporter, agonist mode; percent of butyrate response. activation, % at 6.8 µM. 3,300 compounds, 80% hits;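 active = mean activation over triplicate wells above the hit cutoff derived from the earlier primary screen, cut at about 11% in these data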;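 also: 0% = DMSO low control and 100% = 2 mM sodium butyrate high control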
LXRb DAF12 ctr – counter-screen for DAF-12 agonists: agonists of human LXR-beta; shares compounds with hgDAF-12 ag; HEK293 Gal4-LXR luciferase reporter, 24 h; activation, % at 6.8 µM; 3,300 tested, under 10 active; AID 743051;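 active = mean activation of the triplicate above a set limit carried over from the primary screen, none filed active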
Numbers without * were called inactive; . = not tested or not shown.

SMILES	hcDAF-12 act	hgDAF-12 ag	DAX1 inh-1	ssDAF12 agonist	DAX1 inh-2	SMARCA2 activ	DAX1 inh confirm	SF1 mutant ctr	LXRb hcDAF ctr	hcDAF12 ag	hgDAF12 ag	LXRb DAF12 ctr	others
COc1cccc(-n2c(=O)c3sccc3n(CC(=O)NCC3CCCO3)c2=O)c1 (centres undefined)	-1	2	0	-1	0	0	.	.	.	.	.	.
COc1ccc(COC[C@H](C)N2C[C@@H](C)[C@H](CN(C)S(=O)(=O)c3ccc(F)cc3)OCCCC[C@H](C)Oc3ccc(NC(=O)Nc4ccccc4)cc3C2=O)cc1	-3	-2	.	-1	.	.	.	.	.	.	.	.
O=C(c1cc2c(ccc3ccccc32)o1)N1CCCCC1	6.8*	18*	15*	1.2*	1	7	15*	8.7*	1	4	14*	1
CC(C)(C)c1cc(NC(=O)c2ccco2)no1	14*	14*	13*	1.0*	1	5	12*	7.0*	1	6.2*	15*	1
COC(=O)C1CCN(c2ccc(Cl)nn2)CC1	1	2	0	-1	3	-5	.	.	.	.	.	.
CSCCC(=O)N1CCC(n2nccc2NC(=O)c2ccc3c(c2)OCO3)CC1	2	23*	6.3*	0	3	2	6.3*	5.7*	.	.	16*	0
c1ccc2sc(NN=C3CCCCCC3)nc2c1	12*	13*	5.2*	1	1	0	5.4*	1	2	11*	6	1
Cc1nc2sc(-c3ccccc3)cc2c(=O)n1N	6.7*	17*	4.7*	0	-2	5	4.6*	1	1	4	5	1
COc1cccc(C(=O)Nc2ccc3c(C)cc(=O)oc3c2)c1	6.1*	13*	17*	1.0*	1	13*	14*	10*	.	.	21*	1	SMARCA2 act conf=11*;VP16 Luc act=14*
Cn1c(=N)n(CC(=O)c2cccs2)c2ccccc21	15*	17*	6.0*	1	4	2	4.3*	4.0*	1	9.5*	13*	0
COc1ccc(S(=O)(=O)Nc2cccc3c2O[C@@H](CN(C)Cc2ccc(C(=O)O)cc2)[C@@H](C)CN([C@H](C)CO)C3=O)cc1	0	1	0	-2	1	0	.	.	.	.	.	.
Cc1ccnc(N2C(=O)c3ccccc3C2O)c1 (centres undefined)	6.7*	16*	7.1*	0	2	5	11*	7.4*	1	3	16*	1
CCN1CCCC1CNC(=O)c1ccc2c(c1)NC(=O)/C(=C\c1ccccc1Cl)S2 (centres undefined)	1	-3	0	-1	0	3	.	.	.	.	.	.
O=C(O)c1cccc(N/N=C/c2ccc(-c3ccccc3)cc2)c1	4	16*	4.7*	0	-3	6	22*	10*	.	.	27*	1
O=C(c1ccc(F)cc1)C1CCN(Cc2ccccc2F)CC1	1	-1	-1	-1	1	-3	.	.	.	.	.	.
S=C(c1cccs1)N1CCCC1	-1	3	0	-1	-1	0	.	.	.	.	.	.
CC(=O)NC12CC3CC(C1)CC(C(=O)OCC(=O)c1cc(C)n(C)c1C)(C3)C2	6.7*	16*	9.8*	0	1	2	11*	7.1*	1	6.2*	14*	1
COc1ccc(NC(=O)N[C@H]2CC[C@@H](CC(=O)NC3CCC3)O[C@@H]2CO)cc1	1	0	1	-1	.	-2	.	.	.	.	.	.
Cc1ccc(Cc2c(-c3ccc(C)cc3)nc3cc(C)ccn23)cc1	2	18*	6.2*	0	2	3	2	0	.	.	4	0
c1cncc(-c2nc3cc4ccccc4cc3[nH]2)c1	9.5*	21*	7.8*	1.5*	4.6*	8.4*	11*	5.3*	2	9.6*	21*	1	SMARCA2 act conf=13*;VP16 Luc act=17*
Cc1ccc(C)c(NC(=O)c2ccc3c(=O)n4c(nc3c2)CCC4)c1	2	8	3	-1	0	2	.	.	.	.	.	.
N/C(Cc1ccc(Cl)cc1Cl)=N\OC(=O)Cc1cccs1	3	3	0	-1	1	1	.	.	.	.	.	.
Nc1cccc(-c2cn3cc(C(F)(F)F)cc(Cl)c3n2)c1	12*	14*	5.3*	2.1*	1	2	13*	7.6*	1	9.1*	18*	1
Cc1ccc(C(=O)NC2CCC(C)CC2)s1 (centres undefined)	4	19*	14*	1.0*	1	6	15*	6.6*	.	.	18*	1
COC(=O)[C@]12C[C@H](CC(=O)NCCc3ccccc3OC)C(=O)N(CCc3ccc(OC)c(OC)c3)C1=C[C@H](C1CCCC1)O[C@@H]2C	1	1	-1	0	.	-3	.	.	.	.	.	.
O=C(CSc1cccc[n+]1[O-])Nc1ccccc1C(F)(F)F	1	3	0	-1	2	-2	.	.	.	.	.	.
CC(C)OCCCNC(=O)c1cc2c(=O)n(C)c3ccccc3c2n1C	-2	2	-1	-1	-1	-2	.	.	.	.	.	.
Cc1cc(NC(=O)c2cc(-c3ccncc3)nc3ccccc23)ccc1Br	-1	-1	-2	-1	0	-1	.	.	.	.	.	.
COc1ccc(C(=O)NNC(=S)Nc2ccccc2)cc1	4	17*	10*	0	2	3	16*	12*	.	.	15*	1
N#CCCN(C(=O)COC(=O)CCc1nc2ccccc2c(=O)[nH]1)c1ccccc1F	-1	2	2	-1	1	-2	.	.	.	.	.	.
